# Measurements taken from PubChem BioAssay (EPA / NIEHS).
# Records with an inconclusive call do not appear. Calls of active or inactive are those of the source. The calls were made as follows, unless noted: active = hit-call score of the fitted dose curve at least 0.9, where 1 is the maximum; inconclusive = response in the unintended direction; inactive = score below 0.9.
# How the values were obtained:
# [1] = CCTE_Harrill_HTTr_Apoptosis_MCF7: CCTE's 6-hour Apoptosis Assessment for the High-Throughput Transcriptomics (HTTr) Platform, in MCF-7 cells cultured in DMEM + 10% fetal bovine serum, Harrill Lab (AID 2284011; active = hit-call score of the fitted dose curve at least 0.9, where 1 is the maximum; inactive = score below 0.9)
# Summary of the method: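 MCF-7 cells in DMEM + 10% FBS exposed 6 h to chemicals over an eight-point dilution series. Caspase-3/7 activation imaged by high-content CellEvent Green staining; fitted bidirectionally versus DMSO.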
# [2] = CCTE_Harrill_HTTr_CellCount_MCF7: CCTE's Cell Proliferation Assessment for the High-Throughput Transcriptomics (HTTr) Platform, Harrill Lab (AID 2284012);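 also: count of Hoechst-stained nuclei per well by high-content imaging in MCF-7 cells; cells exposed to compound for six hours; intended direction is loss of nuclei count meaning fewer cells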
# Summary of the method: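 For this full-screen endpoint, MCF-7 cultures received eight compound dilutions for six hours. Well nuclei counts from Hoechst imaging were analyzed relative to DMSO.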
smiles,measurement,setting,value
ClC=C(Cl)CCl,outcome,[1],inactive
same,outcome,[2],inactive
